According to PubChem BioAssay (EPA / NIEHS):
Active and inactive are the calls of the source. How the source made its calls: active means hit-call score of the fitted dose curve at least 0.9, where 1 is the maximum; inactive means score below 0.9.

Columns and labels:
Settings in all cases: mRNA level, 48 h; actives raise or lower the signal
[1] = read-out: BCL2L11 (gene 10018); assay: LTEA_HepaRG_BCL2L11: Life Technologies and Expression Analysis (LTEA) Assay for Bcl-2 (BCL2L11) gene using HepaRG (AID 2283473)
Outline: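 Human hepatic HepaRG cultures are treated 48 h with test chemicals (maximum 100 uM, 0.5% DMSO vehicle). Expression of BCL2L11 is measured by qRT-PCR against ACTB, GAPDH and POLR2A, with activity in either direction scored relative to vehicle.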

[2] = read-out: Apolipoprotein A-V (APOA5) gene, APOA5 (gene 116519); assay: LTEA_HepaRG_APOA5: Life Technologies and Expression Analysis (LTEA) Assay for Apolipoprotein A-V (APOA5) gene using HepaRG (AID 2283474)
Outline: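 Concentration-response of APOA5 expression in HepaRG: eight half-log doses to 100 uM, 48 h, qRT-PCR normalized to ACTB/GAPDH/POLR2A, bidirectional fitting with 0.5% DMSO as baseline.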

[3] = read-out: Apoptosis regulator Bcl-2 (Homo sapiens) (UniProt P10415); assay: LTEA_HepaRG_BCL2: Life Technologies and Expression Analysis (LTEA) Assay for Bcl-2 gene using HepaRG (AID 2283475)
Outline: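 qRT-PCR of BCL2 transcript, normalized to three housekeeping genes (ACTB, GAPDH, POLR2A), after 48 h chemical exposure of HepaRG cells; concentrations top 100 uM with half-log dilutions, 0.5% DMSO vehicle, duplicates; changes up or down fitted relative to vehicle.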

[4] = read-out: Bcl-2 (BID) gene, BID (gene 637); assay: LTEA_HepaRG_BID: Life Technologies and Expression Analysis (LTEA) Assay for Bcl-2 (BID) gene using HepaRG (AID 2283476)
Outline: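 Duplicate 48 h treatments of HepaRG cells in serum-free induction medium spanned 100 uM downward in half-log steps, 0.5% DMSO. Transcript change quantified by qRT-PCR against three housekeeping genes, fitted up or down versus DMSO.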

[5] = read-out: Caspase-3 (Homo sapiens) (UniProt P42574); assay: LTEA_HepaRG_CASP3: Life Technologies and Expression Analysis (LTEA) Assay for cysteine-aspartic acid protease (CASP3) using HepaRG (AID 2283477)
Outline: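 Transcript-level assay: CASP3 mRNA in human HepaRG after 48 h treatment, eight half-log concentrations from 100 uM in 0.5% DMSO, quantified by qRT-PCR.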

[6] = read-out: Cytochrome P450 (CYP24A1), CYP24A1 (gene 1591); assay: LTEA_HepaRG_CYP24A1: Life Technologies and Expression Analysis (LTEA) Assay for Cytochrome P450 (CYP24A1) using HepaRG (AID 2283478)
Outline: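 Gene expression of CYP24A1 by TaqMan qRT-PCR in HepaRG after 48 h treatment, highest concentration 100 uM; activity fitted in both directions relative to DMSO vehicle.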

[7] = read-out: cysteine-aspartic acid protease (CASP8), CASP8 (gene 841); assay: LTEA_HepaRG_CASP8: Life Technologies and Expression Analysis (LTEA) Assay for cysteine-aspartic acid protease (CASP8) using HepaRG (AID 2283480)
Outline: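 CASP8 transcript measured by TaqMan qRT-PCR with ACTB/GAPDH/POLR2A normalization, after 48 h chemical exposure of HepaRG cells in serum-free induction medium. Eight concentrations, top 100 uM, half-log steps, 0.5% DMSO vehicle; fits in both directions versus DMSO.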

[8] = read-out: Cytochrome P450 (CYP2B6), CYP2B6 (gene 1555); assay: LTEA_HepaRG_CYP2B6: Life Technologies and Expression Analysis (LTEA) Assay for Cytochrome P450 (CYP2B6) using HepaRG (AID 2283481)
Outline: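 Human HepaRG, 48 h dosing, 0.5% DMSO vehicle, top dose 100 uM. CYP2B6 transcript by qRT-PCR, housekeeping-normalized, bidirectional curve fit.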

[9] = read-out: Cytochrome P450 2C19 (Homo sapiens) (UniProt P33261); assay: LTEA_HepaRG_CYP2C19: Life Technologies and Expression Analysis (LTEA) Assay for CYP2C19 using HepaRG (AID 2283482)
Outline: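 Endpoint: CYP2C19 mRNA change, bidirectional fit vs 0.5% DMSO. Cells: HepaRG, 48 h exposure, eight-point series topping at 100 uM. Quantitation: qRT-PCR normalized to ACTB, GAPDH, POLR2A.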

[10] = read-out: CYP2C8 (gene 1558); assay: LTEA_HepaRG_CYP2C8: Life Technologies and Expression Analysis (LTEA) Assay for CYP2C8 using HepaRG (AID 2283483)
Outline: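 CYP2C8 expression measured by TaqMan qRT-PCR and normalized to three housekeeping genes. HepaRG cultures were treated for 48 h with an eight-point half-log series topping at 100 uM, vehicle 0.5% DMSO, duplicates; fitted both directions against DMSO.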

[11] = read-out: CYP2C9 (gene 1559); assay: LTEA_HepaRG_CYP2C9: Life Technologies and Expression Analysis (LTEA) Assay for CYP2C9 using HepaRG (AID 2283484)
Outline: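 CYP2C9 transcript level, quantified by TaqMan qRT-PCR against three housekeeping genes, was fitted bidirectionally relative to 0.5% DMSO. HepaRG cultures were treated 48 h, in duplicate, at eight half-log concentrations topping at 100 uM.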

[12] = read-out: CYP2E1 (gene 1571); assay: LTEA_HepaRG_CYP2E1: Life Technologies and Expression Analysis (LTEA) Assay for CYP2E1 using HepaRG (AID 2283485)
Outline: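 CYP2E1 transcript measured by Fluidigm qRT-PCR against three housekeeping genes in human HepaRG cells treated 48 h (top 100 uM, half-log steps, 0.5% DMSO vehicle). Gain or loss fitted relative to DMSO baseline.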

[13] = read-out: CYP4A11 (gene 1579); assay: LTEA_HepaRG_CYP4A11: Life Technologies and Expression Analysis (LTEA) Assay for CYP4A11 using HepaRG (AID 2283486)
Outline: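 Human hepatic HepaRG cultures receive duplicate 48 h exposures across a concentration-response series topping at 100 uM. Expression changes in CYP4A11 are measured by qRT-PCR relative to DMSO controls.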

[14] = read-out: Cytochrome P450 3A4 (Homo sapiens) (UniProt P08684); assay: LTEA_HepaRG_CYP3A4: Life Technologies and Expression Analysis (LTEA) Assay for CYP3A4 using HepaRG (AID 2283487)
Outline: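 HepaRG, 48 h exposure, 8-pt CRC from 100 uM (half-log), 0.5% DMSO, duplicates; serum-free induction medium. Readout: CYP3A4 mRNA, qRT-PCR, ACTB/GAPDH/POLR2A normalization. Bidirectional fit vs DMSO.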

[15] = read-out: DNA damage-inducible transcript 3 (DDIT3), DDIT3 (gene 1649); assay: LTEA_HepaRG_DDIT3: Life Technologies and Expression Analysis (LTEA) Assay for DNA damage-inducible transcript 3 (DDIT3) using HepaRG (AID 2283488)
Outline: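 DDIT3 transcript was quantified by qRT-PCR with ACTB/GAPDH/POLR2A normalization after 48 h chemical treatment of differentiated HepaRG cells in 0.5% DMSO. Dosing was eight-point, half-log, top 100 uM, duplicate wells. Curves fitted bidirectionally versus DMSO.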

[16] = read-out: Pro-epidermal growth factor (Homo sapiens) (UniProt P01133); assay: LTEA_HepaRG_EGF: Life Technologies and Expression Analysis (LTEA) Assay for Epidermal growth factor (EGF) using HepaRG (AID 2283489)
Outline: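 Concentration-response mRNA assay: HepaRG cells dosed 48 h (max 100 uM, 0.5% DMSO), EGF measured by qRT-PCR and normalized to ACTB/GAPDH/POLR2A.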

[17] = read-out: Early growth response protein 1 (EGR1) transcription factor, EGR1 (gene 1958); assay: LTEA_HepaRG_EGR1: Life Technologies and Expression Analysis (LTEA) Assay for Early growth response protein 1 (EGR1) transcription factor using HepaRG (AID 2283490)
Outline: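 EGR1 transcript levels quantified by qRT-PCR (Fluidigm arrays) against three housekeeping genes after 48 h chemical exposure of HepaRG cells. Eight-point half-log series topping at 100 uM, 0.5% DMSO vehicle, analyzed for gain or loss.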

[18] = read-out: Ezrin (EZR), EZR (gene 7430); assay: LTEA_HepaRG_EZR: Life Technologies and Expression Analysis (LTEA) Assay for Ezrin (EZR) using HepaRG (AID 2283491)
Outline: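 Read-out is EZR transcript level by qRT-PCR, normalized to three housekeeping genes and fitted bidirectionally against the DMSO control. Human HepaRG cells received test chemicals for 48 h at eight half-log concentrations up to 100 uM in 0.5% DMSO.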

[19] = read-out: Cytochrome P450 3A7 (Homo sapiens) (UniProt P24462); assay: LTEA_HepaRG_CYP3A7: Life Technologies and Expression Analysis (LTEA) Assay for CYP3A7 using HepaRG (AID 2283492)
Outline: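 qRT-PCR of CYP3A7 in HepaRG lysates after 48 h treatment; concentration-response (8 points, max 100 uM) analysed bidirectionally relative to 0.5% DMSO controls.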

[20] = read-out: Cytochrome P450 (CYP1A2), CYP1A2 (gene 1544); assay: LTEA_HepaRG_CYP1A2: Life Technologies and Expression Analysis (LTEA) Assay for Cytochrome P450 (CYP1A2) using HepaRG (AID 2283479)
Outline: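 In duplicate wells, HepaRG cultures maintained in 0.5% DMSO were treated 48 h across an 8-point, half-log series topping at 100 uM; phenobarbital (1 mM) served as induction control. Expression was read by qRT-PCR.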

Measured: AC50

Cytochrome P450 2C19 (Homo sapiens), sequence (P33261 whole entry, looked up): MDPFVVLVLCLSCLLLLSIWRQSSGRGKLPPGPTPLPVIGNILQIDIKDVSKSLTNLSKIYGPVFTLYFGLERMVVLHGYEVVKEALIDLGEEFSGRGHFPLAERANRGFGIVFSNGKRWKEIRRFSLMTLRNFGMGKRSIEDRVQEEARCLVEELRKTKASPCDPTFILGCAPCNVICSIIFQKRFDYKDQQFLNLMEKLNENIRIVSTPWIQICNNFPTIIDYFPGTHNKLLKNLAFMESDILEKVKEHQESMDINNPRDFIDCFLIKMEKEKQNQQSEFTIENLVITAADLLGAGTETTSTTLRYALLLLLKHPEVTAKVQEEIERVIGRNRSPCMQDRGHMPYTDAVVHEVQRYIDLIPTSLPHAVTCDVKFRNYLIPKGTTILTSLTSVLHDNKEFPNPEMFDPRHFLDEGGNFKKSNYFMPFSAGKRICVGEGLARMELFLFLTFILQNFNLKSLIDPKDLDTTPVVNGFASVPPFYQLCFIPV
Caspase-3 (Homo sapiens), sequence (P42574 whole entry, looked up): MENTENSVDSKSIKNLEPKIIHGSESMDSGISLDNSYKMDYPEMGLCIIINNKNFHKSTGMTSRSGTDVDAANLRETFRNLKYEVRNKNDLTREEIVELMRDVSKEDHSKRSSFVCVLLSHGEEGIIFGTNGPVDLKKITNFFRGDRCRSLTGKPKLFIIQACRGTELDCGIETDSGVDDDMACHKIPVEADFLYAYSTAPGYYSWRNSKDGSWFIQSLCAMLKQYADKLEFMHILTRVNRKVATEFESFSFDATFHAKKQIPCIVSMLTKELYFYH
Cytochrome P450 3A4 (Homo sapiens), sequence (P08684 whole entry, looked up): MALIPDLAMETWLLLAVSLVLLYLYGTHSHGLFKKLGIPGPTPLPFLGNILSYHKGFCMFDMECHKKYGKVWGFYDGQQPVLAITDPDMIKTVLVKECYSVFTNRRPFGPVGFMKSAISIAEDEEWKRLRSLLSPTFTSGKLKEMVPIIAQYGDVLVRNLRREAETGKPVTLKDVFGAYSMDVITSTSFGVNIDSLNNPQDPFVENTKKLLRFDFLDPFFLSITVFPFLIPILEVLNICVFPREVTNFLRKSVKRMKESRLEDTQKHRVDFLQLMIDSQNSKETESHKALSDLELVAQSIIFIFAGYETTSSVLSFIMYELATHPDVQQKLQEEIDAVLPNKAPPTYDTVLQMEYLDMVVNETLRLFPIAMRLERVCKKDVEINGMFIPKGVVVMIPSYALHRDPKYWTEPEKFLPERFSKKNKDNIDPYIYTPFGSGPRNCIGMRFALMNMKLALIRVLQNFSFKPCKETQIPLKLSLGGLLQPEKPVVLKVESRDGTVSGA
Cytochrome P450 3A7 (Homo sapiens), sequence (P24462 whole entry, looked up): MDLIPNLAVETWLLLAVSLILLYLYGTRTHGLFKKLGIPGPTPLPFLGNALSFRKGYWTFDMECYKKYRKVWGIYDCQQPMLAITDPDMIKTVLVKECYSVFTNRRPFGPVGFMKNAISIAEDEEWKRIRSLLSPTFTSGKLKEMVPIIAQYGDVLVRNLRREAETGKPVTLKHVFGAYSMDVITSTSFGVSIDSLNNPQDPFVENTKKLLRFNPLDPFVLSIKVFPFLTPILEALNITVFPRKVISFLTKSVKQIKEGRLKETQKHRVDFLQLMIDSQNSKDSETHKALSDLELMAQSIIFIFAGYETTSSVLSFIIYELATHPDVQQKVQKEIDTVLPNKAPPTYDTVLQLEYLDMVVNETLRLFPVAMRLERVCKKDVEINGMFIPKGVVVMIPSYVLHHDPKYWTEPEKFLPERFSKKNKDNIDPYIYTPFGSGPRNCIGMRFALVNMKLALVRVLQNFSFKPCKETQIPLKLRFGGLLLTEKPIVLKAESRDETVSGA
Apoptosis regulator Bcl-2 (Homo sapiens), sequence (P10415 whole entry, looked up): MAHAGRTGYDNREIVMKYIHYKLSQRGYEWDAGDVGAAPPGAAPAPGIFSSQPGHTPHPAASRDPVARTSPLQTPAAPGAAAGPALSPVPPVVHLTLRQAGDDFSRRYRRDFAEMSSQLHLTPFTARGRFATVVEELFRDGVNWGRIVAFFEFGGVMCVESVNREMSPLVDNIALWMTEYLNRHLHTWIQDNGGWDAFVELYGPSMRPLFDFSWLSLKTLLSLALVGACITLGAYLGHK

Cc1nc(-c2ccccn2)ncc1C(=O)Nn1cc(C)c2cc(F)ccc21
active: [2] 80600 nM | [8] 168 nM | [9] 1020 nM | [11] 75600 nM | [12] 24300 nM | [13] 59400 nM | [14] 1570 nM | [19] 945 nM
not listed: [20]
inactive: all other assays above

COc1cc2c(c(OC)c1OC)-c1ccc(OC)c(=O)cc1[C@@H](NC(C)=O)CC2
active: [1] 237 nM | [2] 138 nM | [8] 98.6 nM | [10] 95.1 nM | [11] 77.7 nM | [12] 81.7 nM | [13] 80.4 nM
not listed: [3] | [9] | [14] | [19] | [20]
inactive: all other assays above

CC(=O)c1ccccc1
not listed: [3]
inactive: all other assays above

CCCCCCCC/C=C\CCCCCCCC(=O)OC[C@@H](O)[C@H]1OC[C@H](O)[C@H]1O
not listed: [2]
inactive: all other assays above
